In the library only some 6.6% were active in any assay of this set; here they are far more common.
Autofluor counter – flagged as autofluorescent in microsphere protease counterscreen | compound autofluorescence counterscreen, microsphere flow cytometry; hits give high values | fluorescence intensity (concentration not given with the values) | actives 3.1% (n = 360,000); in the data active means fluorescence intensity above about 16000; inconclusive means no clear call, values can overlap the other calls
BoNT F protease – BoNT F light chain protease inhibition; Multiplex microsphere protease cleavage assay, flow cytometry; inhibition, % at 10 µM; actives 0.22% (n = 360,000); in the data active means inhibition above about 35%, passing the limit was not always enough; inconclusive means no clear call, values can overlap the other calls
FBA Mtb inh – inhibitors of M. tuberculosis fructose-bisphosphate aldolase; P9WQA3; purified M. tuberculosis FBA, fluorescence read-out; inhibition, % at 1 µM; actives 2.3% (n = 360,000); AID 588726
Target sequence (P9WQA3 whole entry, looked up): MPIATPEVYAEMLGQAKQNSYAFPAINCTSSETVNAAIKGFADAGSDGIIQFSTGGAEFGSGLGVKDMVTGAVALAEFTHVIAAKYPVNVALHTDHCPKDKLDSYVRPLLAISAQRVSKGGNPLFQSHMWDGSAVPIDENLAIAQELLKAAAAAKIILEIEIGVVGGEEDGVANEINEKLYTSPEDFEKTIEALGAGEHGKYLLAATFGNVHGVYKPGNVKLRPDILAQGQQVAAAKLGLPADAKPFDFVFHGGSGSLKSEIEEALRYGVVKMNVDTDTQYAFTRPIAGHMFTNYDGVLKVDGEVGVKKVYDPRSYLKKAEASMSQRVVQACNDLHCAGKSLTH
BoNT A protease – inhibitors of Botulinum neurotoxin A light chain protease; multiplex microsphere protease substrate cleavage, flow cytometry; actives 0.17% (n = 360,000); inhibition, % at 10 µM; in the data active means inhibition above about 30%; inconclusive means no clear call, values can overlap the other calls
Anthrax LF prot – anthrax lethal factor protease inhibition. multiplex microsphere protease cleavage assay, LF. inhibition, % at 10 µM. actives 0.12% (n = 360,000); in the data active means inhibition above about 30%; inconclusive means no clear call, values can overlap the other calls
GDH-TPI counter-1 – GDH-TPI coupled enzyme inhibition counter-screen; GDH-TPI coupled enzyme counterscreen, NADH absorbance; inhibition, % at 4.8 µM; actives 1.2% (n = 360,000); AID 588335; in the data active means inhibition above about 30%
Mtb FBA inh conf – confirmation of M. tuberculosis fructose-bisphosphate aldolase inhibitors. shares compounds with FBA Mtb inh. purified M. tuberculosis FBA, fluorescence read-out. inhibition, % at 1 µM. actives 78% (n = 5,600). AID 651616
GDH-TPI counter-2 – inhibits GDH-TPI coupling enzymes, flagging Mtb FBA hits; shares compounds with FBA Mtb inh; GDH-TPI coupled enzyme counterscreen, fluorescence; inhibition, % at 1 µM; actives 81% (n = 5,600); AID 652141; in the data active means inhibition above about 10%
Numbers stand for hits. Unless noted, no stated cut-off is given here; in the data, active means inhibition above about 27%; inactive means the rest.

Results for Cc1cccc(CN2C(=O)c3ccccc3S(=O)(=O)c3ccc(C(=O)NCCCN4CCCC4)cc32)c1 ?
Autofluor counter: inactive; BoNT F protease: inactive; FBA Mtb inh: inactive; BoNT A protease: inactive; Anthrax LF prot: inactive; GDH-TPI counter-1: inactive

Results for C/C(=N\NC(=O)CSc1nc(C)[nH]c1[N+](=O)[O-])c1ccc(F)cc1 ?
Autofluor counter: inactive; BoNT F protease: inactive; FBA Mtb inh: inactive; BoNT A protease: inactive; Anthrax LF prot: inactive; GDH-TPI counter-1: inactive

How did COc1cccc(C(C(=O)NC2CCCC2)N(C(=O)c2ccco2)c2ccc(-n3cnnn3)c(C)c2)c1OC (centres undefined) do in these assays?
Autofluor counter: inactive; BoNT F protease: inactive; FBA Mtb inh: inactive; BoNT A protease: inactive; Anthrax LF prot: inactive; GDH-TPI counter-1: inactive

Results for CCOC(=O)c1cn2cccnc2n1 ?
Autofluor counter: inactive; BoNT F protease: inactive; FBA Mtb inh: 104; BoNT A protease: inactive; Anthrax LF prot: inactive; GDH-TPI counter-1: inactive; Mtb FBA inh conf: 151; GDH-TPI counter-2: 134

Results for c1ccc(Nc2c(-c3ccco3)nc3ccccn23)cc1 ?
Autofluor counter: inactive; BoNT F protease: inactive; FBA Mtb inh: 110.7; BoNT A protease: inactive; Anthrax LF prot: inactive; GDH-TPI counter-1: inactive; Mtb FBA inh conf: 99.4; GDH-TPI counter-2: 71.0

How did O=C(O)CCN1C(=O)c2ccc(NC(=O)c3cccs3)cc2C1=O do in these assays?
Autofluor counter: inactive; BoNT F protease: inactive; FBA Mtb inh: 32.5; BoNT A protease: inactive; Anthrax LF prot: inactive; GDH-TPI counter-1: inactive; Mtb FBA inh conf: 182.5; GDH-TPI counter-2: 171.2

What do the screens show for `O=C(Nc1ccc(F)cc1)c1ccc2snnc2c1`?
Autofluor counter: inactive; BoNT F protease: inactive; FBA Mtb inh: 46; BoNT A protease: inactive; Anthrax LF prot: inactive; GDH-TPI counter-1: inactive; Mtb FBA inh conf: 122; GDH-TPI counter-2: 114

How did Cc1cc(=O)[nH]c2c1c(C)nn2C1CCCCC1 do in these assays?
Autofluor counter: inactive; BoNT F protease: inactive; FBA Mtb inh: inactive; BoNT A protease: inactive; Anthrax LF prot: inactive; GDH-TPI counter-1: inactive

What do the screens show for `Nc1cc(Cl)ccc1C(=O)OCC(=O)N1CCCC1`?
Autofluor counter: inactive; BoNT F protease: inactive; FBA Mtb inh: 59; BoNT A protease: inactive; Anthrax LF prot: inactive; GDH-TPI counter-1: inactive; Mtb FBA inh conf: 93; GDH-TPI counter-2: 84

What do the screens show for `Cc1cc(=O)oc2cc(OCC(=O)NC3(C#N)CCCCC3)ccc12`?
Autofluor counter: inactive; BoNT F protease: inactive; FBA Mtb inh: 77.1; BoNT A protease: inactive; Anthrax LF prot: inactive; GDH-TPI counter-1: inactive; Mtb FBA inh conf: 58.4; GDH-TPI counter-2: 57.6

How did COC(=O)c1[nH]c2ccccc2c1NC(=O)CN1CCCCCC1 do in these assays?
Autofluor counter: inactive; BoNT F protease: inactive; FBA Mtb inh: inactive; BoNT A protease: inactive; Anthrax LF prot: inactive; GDH-TPI counter-1: inactive

How did CN(C(=O)CN1CCN(c2cc(-c3cccc4oc5ccccc5c34)ncn2)CC1)c1ccccc1 do in these assays?
Autofluor counter: inactive; BoNT F protease: inactive; FBA Mtb inh: inactive; BoNT A protease: inactive; Anthrax LF prot: inactive; GDH-TPI counter-1: inactive

Results for Cc1ccc(OCC(=O)Nc2ccc(O)c(C(=O)O)c2)cc1C ?
Autofluor counter: inactive; BoNT F protease: inactive; FBA Mtb inh: 72; BoNT A protease: inactive; Anthrax LF prot: inactive; GDH-TPI counter-1: inactive; Mtb FBA inh conf: active; GDH-TPI counter-2: active

Results for Cc1ccc(CNS(=O)(=O)c2ccc(-c3cnc(C4CC4)o3)cc2)cc1 ?
Autofluor counter: inactive; BoNT F protease: inactive; FBA Mtb inh: 41; BoNT A protease: inactive; Anthrax LF prot: inactive; GDH-TPI counter-1: inactive; Mtb FBA inh conf: 40; GDH-TPI counter-2: 25

How did O=C(c1cnn2c(C(F)F)cc(-c3ccccc3)nc12)N1CCSCC1 do in these assays?
Autofluor counter: inconclusive; BoNT F protease: inactive; FBA Mtb inh: inactive; BoNT A protease: inactive; Anthrax LF prot: inactive; GDH-TPI counter-1: inactive

What do the screens show for `CCCc1c2ccccc2nc2ccccc12`?
Autofluor counter: inactive; BoNT F protease: inactive; FBA Mtb inh: 50; BoNT A protease: inactive; Anthrax LF prot: inactive; GDH-TPI counter-1: inactive; Mtb FBA inh conf: 38; GDH-TPI counter-2: 34

Results for CCOC(=O)[C@H]1[C@H]2COc3ccc(OC)cc3[C@@H]2N2C(=O)c3cc(C)ccc3NC(=O)[C@@]12C ?
Autofluor counter: inactive; BoNT F protease: inactive; FBA Mtb inh: inactive; BoNT A protease: inactive; Anthrax LF prot: inactive; GDH-TPI counter-1: inactive

What do the screens show for `OC[C@@H]1[C@@H](c2ccc(Cl)cc2)C(c2ccccc2)=NN1c1ccccc1`?
Autofluor counter: inactive; BoNT F protease: inactive; FBA Mtb inh: 54; BoNT A protease: inactive; Anthrax LF prot: inactive; GDH-TPI counter-1: inactive; Mtb FBA inh conf: 110; GDH-TPI counter-2: 78

What do the screens show for `CCCC(=O)Nc1ccc2c(c1)C(=O)N(CCC(=O)O)C2=O`?
Autofluor counter: inactive; BoNT F protease: inactive; FBA Mtb inh: 41.3; BoNT A protease: inactive; Anthrax LF prot: inactive; GDH-TPI counter-1: inactive; Mtb FBA inh conf: 116.5; GDH-TPI counter-2: 89.4

How did Cc1nnc(NC(=O)c2ccc(S(=O)(=O)N3CCCCC3)cc2)s1 do in these assays?
Autofluor counter: inactive; BoNT F protease: inactive; FBA Mtb inh: inactive; BoNT A protease: inactive; Anthrax LF prot: inactive; GDH-TPI counter-1: inactive

What do the screens show for `CCN(C#N)c1nc(NC(C)C)nc(NC(C)C)n1`?
Autofluor counter: inactive; BoNT F protease: inactive; FBA Mtb inh: inactive; BoNT A protease: inactive; Anthrax LF prot: inactive; GDH-TPI counter-1: inactive

Results for Cc1nn(CC(=O)NCC(C)c2ccccc2)c(=O)c2cccn12 (centres undefined) ?
Autofluor counter: inactive; BoNT F protease: inactive; FBA Mtb inh: inactive; BoNT A protease: inactive; Anthrax LF prot: inactive; GDH-TPI counter-1: inactive

Results for COC(=O)C1=CN(c2ccc(F)cc2)C=C(C(=O)OC)C1c1ccc(O)cc1 ?
Autofluor counter: inactive; BoNT F protease: inactive; FBA Mtb inh: 71; BoNT A protease: inactive; Anthrax LF prot: inactive; GDH-TPI counter-1: inactive; Mtb FBA inh conf: 96; GDH-TPI counter-2: 82

What do the screens show for `O=C(O)/C=C\c1cn(-c2ccccc2)nc1-c1cc2ccccc2o1`?
Autofluor counter: inactive; BoNT F protease: inactive; FBA Mtb inh: 76; BoNT A protease: inactive; Anthrax LF prot: inactive; GDH-TPI counter-1: inactive; Mtb FBA inh conf: 124; GDH-TPI counter-2: 101

How did CCOc1ccc(C(C(=O)NCC2CCCO2)N(C(=O)c2snc(C(N)=O)c2N)c2cccc(F)c2)cc1 (centres undefined) do in these assays?
Autofluor counter: inactive; BoNT F protease: inactive; FBA Mtb inh: 34.2; BoNT A protease: inactive; Anthrax LF prot: inactive; GDH-TPI counter-1: inactive; Mtb FBA inh conf: 91.0; GDH-TPI counter-2: 72.0

Results for Cc1nn(Cc2ccc(F)cc2)c2sc(C(=O)Nc3ccccc3N3CCOCC3)cc12 ?
Autofluor counter: inactive; BoNT F protease: inactive; FBA Mtb inh: inactive; BoNT A protease: inactive; Anthrax LF prot: inactive; GDH-TPI counter-1: inactive
